In PubChem BioAssay AID493179 (National Center for Advancing Translational Sciences (NCATS), 2011):
Inconclusive results are not listed. Unmarked numbers belong to inactive results. The source made the active and inactive calls. Calls come from the whole dose curve; as a rule, active = well fitted inhibition curve with a large enough effect; inconclusive = small, poorly fitted or top-dose-only effect; inactive = flat fitted curve, though single readings scatter.

Assay: Secondary Assay for General miRNAs Modulators and/or Inhibitors/Activators of miR-21: miR-30 Firefly Luciferase Assay for second round cherrypicks
Settings: HeLa miR-30 FLuc reporter, luminescence, 48 h; series mostly up to 38.3 µM; activity change, negative = inhibition: at the top concentration
Excerpt: MLPCN Grant: 1 R21 NS059478-01 Assay Provider: Qihong Huang, The Wistar Institute NCGC Assay Overview: MicroRNAs (miRNAs) are endogenously encoded small (~20-25 nucleotides), nonprotein-coding RNAs that are involved in post-transcriptional repression of target messenger RNAs (mRNAs) (Le and Hannon, 2004). Estimated to be involved in the regulation of 30% of all protein-coding mRNAs (Filipowicz et al., 2008), miRNAs play a significant role in many biological processes including cellular differentiation and tissue development (Ghildiyal and Zamore, 2009). […] Compounds active in the miR-21 FLuc assay were clustered using Leadscope and active chemical series were prioritized based on chemical properties, potential for medicinal chemistry optimization, and SAR. Within each chemical series, representative compounds were re-acquired to test for activity in a secondary assay based on the quality of their CRC, efficacy, and potency. The secondary assay to determine if compounds active in the miR-21 FLuc assay were potentially specific for miR-21 and were not general modulators of the miRNA pathway was another cell-based FLuc reporter gene assay, this time targeting miR-30. Compounds found active in both the miR-21 FLuc and miR-30 FLuc assays are not considered miR-21 specific compounds, and may be general miRNA modulators.
NCGC Assay Protocol Summary: Reagents: HeLa cells stably expressing firefly luciferase (FLuc) under the control of a CMV promoter (upstream) and a miR-30 binding sequence directly downstream of the gene. These cells also stably express miR-30. Control compounds used were compound C3 (provided by collaborator), N6-phenyladenosine (MP Biomedicals, 0215379625), and DMSO. Assay Summary: 6uL of HeLa miR-30-FLuc cells in assay buffer (DMEM, Invitrogen #21063-029; 10% FBS, HyClone #SH30071.03) were dispensed at 1000cells/well (1.7 x 10^5 cells/mL) into Greiner solid-white TC-treated 1536-well plates using a Multidrop Combi (Thermo Fisher Scientific). Plates were incubated for one hour at 37 degree Celsius, 95% humidity, 5% CO2. These assay plates were then treated with 23nL of compound or DMSO using a Kalypsys pin tool, which allows for delivery of a 24-point titration of each compound to the assay plate, with a final compound concentration ranging from approximately 40uM to 5pM. Assay plates were then incubated for 48 hours. After incubation, plates were allowed to come to RT for one hour prior to delivery of 3uL of 3X luciferase detection reagent. After a 15 minute incubation to allow for cell lysis, luciferase activity was measured using a ViewLux CCD imager (PerkinElmer), with an average exposure time of 2-12 seconds. Keywords: NIH Roadmap, MLPCN, MLSMR, qHTS, miR-21, miR-30, microRNA, firefly luciferase, FLuc.
For `Cc1ccc(C(=O)Nc2ccc3c(c2)ncn3C)cc1`, the Potency was 2.83 µM (active). For `Cc1ccc(NC(=O)c2ccc(-c3ccccc3)s2)cc1`, the Potency was 5.04 µM (active). For `CC(=O)N1CCc2cc(CNC(=O)Cc3ccc(F)cc3)ccc21`, the Potency was 10 µM (active). For `Cc1ccccc1C(=O)Nc1nnc(-c2ccco2)o1`, the Potency was 12.6 µM (active). For `Cc1ccccc1NC(=O)c1cc2c([nH]c1=O)CC(C)(C)CC2=O`, the Potency was 0.634 µM (active). For `CCC(C)C(=O)N1CCCC(c2nc(-c3cccs3)no2)C1` (stereo not given), the Potency was 6.34 µM (active). For `CCCCc1nn2c(=O)cc(COC(=O)c3cccc(NC(=O)c4cccc(C)c4)c3)nc2s1`, the Potency was 4 µM (active). With `Cc1ccc2c(Cl)c(C(=O)Nc3ccc4c(c3)OCO4)sc2c1` the Potency was 1.59 µM (active). For `CC(C)(C)CC(=O)Nc1nnc(-c2cccs2)s1`, the Potency was 5.04 µM (active). For `CCC(C)NC(=O)CCCn1c(=O)c2cccn2c2ccccc21` (stereo not given), the “activity change, negative = inhibition” value was -2.15%. With `CCCOc1ccc(OC(=O)c2ccc(-c3ccc(CCC)cn3)cc2)cc1` the Potency was 1.59 µM (active). In the case of `CCc1ccc(C(=O)NCc2cccs2)s1`, the Potency is reported as 20 µM (active). In the case of `Cc1ccc(-c2cc(C(=O)NCC3CCCO3)no2)cc1` (stereo not given), the Potency is reported as 3.56 µM (active). In the case of `CCOC(=O)C1CCN(C(=O)c2ccc(-n3ccc4ccccc43)s2)CC1`, the Potency is reported as 11.3 µM (active). For `Cc1cc(N2CCN(C)CC2)nc2ccc(NC(=O)c3ccccc3F)cc12`, the Potency was 10 µM (active). In the case of `CN(c1ccccc1)S(=O)(=O)c1nnc(NC(=O)c2ccco2)s1`, the “activity change, negative = inhibition” value is reported as 0.66%. With `CCc1cc(C(=O)Nc2ccccc2)cs1` the Potency was 2.83 µM (active). For `CC(=O)O[C@H]1C[C@@]2(C)[C@@H](C[C@@H](O)[C@H]3[C@@]4(C)CC[C@@H](O)[C@@H](C)C4CC[C@@]32C)/C1=C(\CCC=C(C)C)C(=O)O` (stereo not given in full), the “activity change, negative = inhibition” value was -1.25%. For `CCOCCCNC(=O)c1cc2c(=O)n3ccccc3nc2s1`, the Potency was 11.3 µM (active). For `COc1ccccc1N1CCN(C(=O)c2nc(-c3ccc(C)cc3)n3c2CCCCC3)CC1`, the “activity change, negative = inhibition” value was 8.55%. In the case of `Cc1ccccc1OCc1nc2c3cnn(-c4ccccc4F)c3ncn2n1`, the Potency is reported as 20 µM (active). In the case of `COc1ccc(CNc2nc(-c3ccco3)nn2C(=O)c2ccccc2Cl)cc1`, the Potency is reported as 22.5 µM (active). With `CCC(=O)Nc1sc(C(=O)Nc2ccccc2)c(C)c1C(=O)OC` the Potency was 11.3 µM (active). In the case of `O=C(Nc1sc2c(c1C(=O)NCc1ccco1)CCCC2)c1cc(=O)c2ccccc2o1`, the Potency is reported as 7.11 µM (active). For `CC(c1ccccn1)N(C)C(=O)c1ccc2nc(Cc3cccc(Cl)c3)oc2c1` (stereo not given), the Potency was 6.34 µM (active). For `O=C(NC1CCCCCC1)C1CCN(C(=O)N2CCOc3ccc(Cl)cc32)CC1`, the “activity change, negative = inhibition” value was -4.96%. In the case of `CN(C)c1ccc(CNC(=O)C2COc3ccccc3C2)cc1` (stereo not given), the “activity change, negative = inhibition” value is reported as -18.4%. With `CC(=O)c1ccc(Oc2ncnc3c2oc2ccccc23)cc1` the Potency was 3.18 µM (active). In the case of `CC(C)(C)C1CCc2nc(NC(=O)Cc3ccc(Cl)cc3)sc2C1` (stereo not given), the “activity change, negative = inhibition” value is reported as -15%. For `CC(C)c1cc(C(=O)Nc2cccnc2)no1`, the Potency was 3.56 µM (active). For `Cc1ccc2nc(-c3ccc(NC(=O)c4ccc(S(C)(=O)=O)cc4)cc3)sc2c1`, the “activity change, negative = inhibition” value was -8.74%. With `CCOC(=O)c1cccc(NC(=O)c2cc(CN3CCCC3)on2)c1` the Potency was 4.49 µM (active). With `Cc1cccc(NC(=O)Nc2ccc(Br)cc2)n1` the Potency was 4.49 µM (active). With `C/C(=N/NC(=O)c1ccccc1)c1ccc(NC(=O)C(F)(F)F)cc1` the “activity change, negative = inhibition” value was -12.5%. In the case of `CCC(CC)C(=O)Nc1nnc(S(=O)(=O)N2CCCCCC2)s1`, the “activity change, negative = inhibition” value is reported as 10.7%. For `COCCNC(=O)c1ccc2c(c1)ncn2-c1ccc(F)c(F)c1`, the Potency was 22.5 µM (active). In the case of `CCCCN1CCc2c([nH]c3ccccc23)C1=O`, the Potency is reported as 11.3 µM (active). With `Cc1cc(C)c2c(N)c(C(=O)Nc3ccccc3C(F)(F)F)sc2n1` the Potency was 11.3 µM (active). With `Cc1ccc(-n2ncc3c(Nc4ccc5c(c4)OCCO5)ncnc32)cc1Cl` the Potency was 10 µM (active). With `COc1ccc(Nc2nc(C)c3ccccc3n2)cc1` the Potency was 11.3 µM (active).
